# This excerpt belongs to a sample that is enriched for hits.
# Pf Dd2 growth – Plasmodium falciparum Dd2 growth inhibition. Potency, µM (highest dose often 28.9 µM), for the others: at the highest dose activity, negative = inhibition, most hits filed as inhibitors. AID 1347417. hit rate 4.3% among 120,000. P. falciparum Dd2 growth, SYBR Green, 72 h; active = well fitted inhibition curve with a large enough effect;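 note: plate controls were DMSO vehicle for no effect and reference drug for full effect; nearly all actives have a fitted effect of over 65% in size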
#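 Infected erythrocytes (Dd2, 0.3% parasitemia, 2.5% hematocrit final) are added to compound in RPMI-1640/Albumax II medium, grown 72 h at 37C in low oxygen, then lysed with saponin/Triton-X containing SYBR Green and read by fluorescence.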
# * marks the source's active call; other numbers are inactive results; i = inactive; [ ] = another dose, or the depositor's remark. Potency is the fitted concentration of half-maximal effect.
SMILES,Pf Dd2 growth
Cc1cc(Nc2cccc(C(F)(F)F)c2)nc2ccc(NC(=O)c3ccc(N(C)C)cc3)cc12,2.8µM*
CS(=O)(=O)N[C@@H]1[C@@H](NC(=O)c2ccc(Cn3ccnc3)o2)[C@H]2CCO[C@H]21,-4%
COc1ccc(Nc2ncc(C(=O)Nc3cccc(Cl)c3)c3ccccc23)cc1,i
CCn1cc(CN2CCCCCCNC(=O)[C@@H]3CCC[C@@H]32)cn1,i
O=Cc1ccc(N2CCN(C(=O)c3ccc4c(c3)OCO4)CC2=O)cc1,10%
Cc1cccn2c(=O)cc(CN3CCC4(CC3)C(C(=O)O)CC(=O)N4C)nc12 (stereo not drawn),-7%
CCc1ccc(OCCSc2nc(-c3cccc(C)c3)nc3cc(=O)[nH]n23)cc1,i
Cc1noc(C)c1CC(=O)NCC1Cn2cccc2C(=O)N1C (stereo not drawn),14%
Cn1ncc2c(C(=O)N3CCN(c4ncccn4)CC3)cc(-c3ccc(Cl)nc3)nc21,-15%
O=C(NC[C@H]1Cn2c(-c3ccc4c(c3)OCCO4)cnc2CO1)C1CC1,-8%[44.1 µM]
Cc1ccc(C)c(N2CCN(C(=O)Cn3c(C)c4cnn(-c5ccccc5)c(=O)c4c3C)CC2)c1,i
CC(C)c1ccc(C2c3c(-c4ccccc4O)n[nH]c3C(=O)N2Cc2ccncc2)cc1 (stereo not drawn),13µM*
Cc1c(CN2CCC(N(C(=O)NCCc3ccccc3)C3CCOCC3)CC2)cnn1C,-6%
CCn1ccc(C(=O)NCC2Cn3cccc3C(=O)N2CC(C)C)n1 (stereo not drawn),-19%
CC(C)CCNC(=O)c1c(OCC2CC2)cc(=O)n2c1CCOCC2,-10%
O=C(O)CCn1ncc2cc(OCc3ccc(-c4cccc(CO)c4)cc3)ccc21,i
O=C(NCC1CC1)c1nc2c(o1)CCN(Cc1ccc3c(c1)CCO3)CC2,i
COc1ccc(CN2CCCC(c3nn(-c4ccccc4)c(=O)[nH]3)C2)cc1 (stereo not drawn),-17%
CC1=C[C@@H](CNC(=O)Cn2cnnn2)[C@H](C(C)C)C[C@H]1Cc1nc2ccccc2[nH]1,i
COCCc1noc(-c2ccccc2OC2CN(C(=O)C(C)C)C2)n1,3.2µM*
CCc1n[nH]c(CC2CCN(C(=O)c3ccccc3)CC2)n1,-6%
CC(=O)c1cccc(NC(=O)Nc2cc3c(cc2N2CCCC2)n(C)c(=O)n3C)c1,i
CC(C)NC(=O)C[C@@H]1O[C@H](CNCc2cccc(Cl)c2)[C@@H](O)[C@H]1O,8%[44.1 µM]
COc1ccc(-c2cc(C(=O)NCC(C)C)c3c(C)nn(-c4ccccc4)c3n2)cc1,-13%
COCCN1C(=O)CO[C@H]2CN(c3nccc(OC)n3)C[C@H]21,-2%[44.1 µM]
SMILES,Pf Dd2 growth
COc1cccc(-c2cc3c(=O)n(CCNC(=O)c4ccc(C(C)(C)C)cc4)ccn3n2)c1,1.1µM*
O=C(c1ccccc1Cl)N1CCN(c2nc3ncccc3o2)CC1,8%
Cc1cc(C(=O)N2C[C@@H](COc3ccccc3)[C@H](C(N)=O)C2)no1,-7%
Cc1ccccc1Cn1c(=O)n(CC2CCC(C(=O)N3CCC(C)CC3)CC2)c(=O)c2sccc21 (stereo not drawn),11µM*
COc1ccc(CNC(=O)C[C@@H]2CCNC[C@@H]2Cc2cc(-c3ccc(C(C)(C)C)cc3)on2)cc1,-18%
CCOC(=O)c1ccc(N2C(=O)c3[nH]nc(-c4ccccc4)c3C2c2cccs2)cc1 (stereo not drawn),7.1µM*
CN(CC1(c2ccccc2)CC1(C)C)C(=O)c1cn(C/C=C/c2ccccc2)nn1 (stereo not drawn),-3%
Cc1ccc(-c2nnc(Nc3ccccc3O)c3ccccc23)cc1,-24%
COCCOC1CCOC2(CCN(C(=O)c3cccc(F)c3)CC2)C1 (stereo not drawn),20%
CCN1C[C@@H]2C(C(=O)Nc3cccc(Cl)c3)=NO[C@@H]2C1,-7%[44.1 µM]
Fc1cccc(-c2nnn3c2nc(NC2CCCCC2)c2ccccc23)c1,8.9µM*
Cc1cccc(-c2nc3c(c(SCc4ccccc4Cl)n2)Cc2c(CO)cnc(C)c2O3)c1,1%
COc1ccc(C(=O)N[C@@H]2CCC[C@@H]2C(=O)N2CCCCC2)cc1,6%
Cc1cccc(CC(=O)N2CCC(N3CC4CC(C3)[C@H]3CCCC(=O)N3C4)CC2)c1 (stereo partly drawn),-16%
COCCNC(=O)CC(c1ccc(OC)c(OC)c1)c1c[nH]c2ccccc12 (stereo not drawn),i
CCCN1CCN(CCCNC(=O)c2cc3c(s2)-c2ccccc2OC3)CC1,i
O=c1cc(N2CCOCC2)oc2c(-c3ccncc3)nccc12,-22%[44.1 µM]
O=C(NCCc1ccccc1)C1CCCN(C2CCN(Cc3ccccc3F)CC2)C1 (stereo not drawn),i
O=C(NCCc1ccccn1)c1cccnc1OC1CCNCC1,-11%
Cn1ccc(C(=O)N2CCC(c3nnc4n3C(C(=O)NCc3ccc(F)cc3)CC4)CC2)n1 (stereo not drawn),8%
COc1cccc(NC(=O)c2sc3nc(C)c(C(=O)Nc4ccc(C)cc4C)c(-c4cccs4)c3c2N)c1,1.3µM*
O=C(Nc1onc2c1CCCC2)c1ccccc1,-6%
Cc1ccc(S(=O)(=O)c2cn(C)c3cc(N4CCCC4)c(F)cc3c2=O)c(C)c1,10µM*
CC1=Nc2cc(C(=O)NC(C)C)ccc2Sc2ccc(C)cc21,11µM*
O=C(NC1CCCC1)c1ccc(CSc2nc3cccnc3n2Cc2ccc(F)cc2)cc1,28%
SMILES,Pf Dd2 growth
CCCNC(=O)N1CCC(N2C(=O)[C@H](OC)[C@@H]2c2ccncc2)CC1,1%
Cc1ccc(CCNC(=O)CN(c2ccc(C)cc2)S(=O)(=O)c2c(C)noc2C)cc1,11%
CC(C)C(=O)NCC12CCCC=C1N(C)C(=O)CC2 (stereo not drawn),8%
CCCCS(=O)(=O)N[C@@H]1CN(c2ncccn2)C[C@H]1CN(C)C,9%
CC(C)N1CCC(CC(=O)N2CCn3nc(Cc4ccccc4)cc3C2)CC1,10µM*
O=C(C1CCc2ncc(-c3ccsc3)n2C1)N1CCN(c2ccccn2)CC1 (stereo not drawn),i
CN(C)C(=O)c1cc2c(s1)CCC(C(=O)N1CCN(c3ccccc3)CC1)C2 (stereo not drawn),i
COCCn1cc(CN2CCN(c3cccc(OC)c3)CC2)ccc1=O,7%
O=C(NC1CCCCC1)C1CN(S(=O)(=O)c2ccc(F)cc2F)CC12CCOCC2 (stereo not drawn),i
COCCOC1CCOC2(CCN(C(=O)c3cc(F)ccc3F)CC2)C1 (stereo not drawn),11%
CCOc1ccc(NC(=O)Cn2cc(C(=O)c3ccc(OC)cc3)c(=O)c3cc4c(cc32)OCO4)cc1,4%
Cc1ccccc1-n1nc(C)c(CCC(=O)N2CCSCC2)c1Oc1ccccc1F,-12%
CC(C)NC(=O)C[C@@H]1CCNC[C@@H]1Cc1cc(-c2ccc(C(C)(C)C)cc2)on1,7.1µM*
CC(=O)N1CC2(Cc3ccccc31)CN(C(=O)c1ccc(C(F)(F)F)cc1)C2,-28%
COc1ccc(NC(=O)C2=C(C)Nc3c(C(=O)Nc4ccc(C)cc4)cnn3C2c2cccc(Cl)c2)cc1 (stereo not drawn),3.2µM*
CC(=O)Nc1ccc(NC(=O)c2cc(-c3ccncc3)cn2Cc2ccccc2C)cc1,3.2µM*
Cc1cc(C)n(Cc2ccc(C(=O)N3CCC(N4C[C@H](O)C[C@H]4C(=O)NC4CCCCC4)CC3)o2)n1,5µM*
Cc1oc(-c2ccc3ccccc3c2)nc1CN1CCNC(=O)C1,-3%
COc1ccc(NC(=O)NCc2c(-n3cccc3)sc3c2CCCC3)c(OC)c1,9%
COc1ccc(-c2ccnc3nc(C4CC4)nn23)c(F)c1,i
Cn1cnc2cc(-c3cccc4[nH]ncc34)cc(C(=O)NCc3cccnc3)c21,i
N#Cc1ccc(C(=O)N2CCC3(CC2)CC(CO)N(C(=O)c2ccccc2)C3)cc1 (stereo not drawn),-11%
CCOC(=O)c1cccc(NC(=O)c2cc3c(-c4cccc(OC)c4)nn(C)c3s2)c1,-7%

# Source: PubChem
